From PubChem BioAssay (EPA / NIEHS) come the findings set out here.

The nature of experiment [1]: ATG_NFI_CIS: Attagene CIS-FACTORIAL HepG2 Assay for human Nuclear Factor I (NFI) (AID 2282989). The note with it: HepG2 cis-regulatory reporter, NFI response element transcription; actives raise or lower the signal. The essentials: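 Cells: human liver HepG2, transiently transfected with promoter-regulated reporter transcription units. Exposure 24 h. Detection: fluorescent RT-PCR products separated by capillary electrophoresis, normalised to DMSO negative control.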

For experiment [2], the target named is Myc proto-oncogene protein (Homo sapiens) (UniProt P01106). In words: ATG_Myc_CIS: Attagene CIS-FACTORIAL HepG2 Assay for human Myelocytomatosis (Myc) Proto-Oncogene Transcription Factor (AID 2282990). The note with it: HepG2, Attagene cis-reporter transcription factor activity; actives raise or lower the signal. The method, boiled down: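 Multiplexed cis-reporter transcription in HepG2 cells after 24 h chemical treatment. Reporter mRNA measured by RT-PCR and capillary electrophoresis fluorescence; activity fitted bidirectionally against DMSO control.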

A short description of experiment [3]: ATG_NF_kB_CIS: Attagene CIS-FACTORIAL HepG2 Assay for human Nuclear Factor Kappa B (NF-kB) (AID 2282991). The settings on record: HepG2 Attagene cis-factorial NF-kB reporter mRNA; actives raise or lower the signal. The essentials:
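HepG2 cells transiently transfected with multiplexed cis-element reporter units measuring endogenous transcription factor activity; reporter mRNA read 24 h after dosing by RT-PCR, fluorescent labelling, HpaI digestion and capillary electrophoresis. Bidirectional fit against DMSO baseline.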

A short description of experiment [4]: ATG_NRF2_ARE_CIS: Attagene CIS-FACTORIAL HepG2 Assay for human Nuclear Factor Erythroid 2 Related Factor 2 (NFR2) response to Antioxidant Response Elements (ARE) (AID 2282992). The note with it: HepG2 Attagene ARE/NRF2 reporter, transcription factor activity; actives raise or lower the signal. The method, boiled down: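 Using transiently transfected HepG2 cells exposed for 24 h, reporter mRNA levels were determined by RT-PCR with fluorescent primer extension and capillary electrophoresis, analysed for gain or loss of signal against DMSO.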

Experiment [5] in a line: ATG_Oct_MLP_CIS: Attagene CIS-FACTORIAL HepG2 Assay for human Octamer-Binding Transcription Factor (Oct) (AID 2282993). The note with it: HepG2 Attagene cis-factorial Oct reporter, mRNA; actives raise or lower the signal. The method, boiled down: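 HepG2, transient MRTU transfection, cis promoter elements; 24 h dosing; RT-PCR/CE fluorescence read-out of reporter mRNA; fit both directions vs DMSO.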

Experiment [6] has as its target Cellular tumor antigen p53 (Homo sapiens) (UniProt P04637). The experiment can be described thus: ATG_p53_CIS: Attagene CIS-FACTORIAL HepG2 Assay for human p53 Transcription Factor (AID 2282994). The settings on record: HepG2 p53 cis-element reporter, Attagene mRNA; actives raise or lower the signal. The essentials:
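In HepG2 cells, reporter transcription units under cis-regulatory promoters were transiently introduced. Following 24 h treatment, RNA was processed to labelled, digested cDNA fragments read by capillary electrophoresis; fitting was bidirectional versus DMSO.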

The target in experiment [7] is human Peroxisome Proliferator-activated Receptor delta (PPARd), PPARD (gene 5467) (UniProt Q03181). In words: ATG_PPARd_TRANS: Attagene TRANS-FACTORIAL HepG2 Assay for human Peroxisome Proliferator-activated Receptor delta (PPARd) (AID 2283002; active = hit-call score of the fitted dose curve at least 0.9, where 1 is the maximum). The method, boiled down: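 Multiplexed trans-activation format: HepG2 liver cells expressing exogenous NR-Gal4 chimeras and GAL4-UAS reporters were exposed for 24 h. Reporter mRNA was detected by RT-PCR with capillary electrophoresis fluorescence; activity fitted as gain of signal relative to DMSO.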

In experiment [8] the target is Peroxisome proliferator-activated receptor gamma (Homo sapiens) (UniProt P37231). In words: ATG_PPARg_TRANS: Attagene TRANS-FACTORIAL HepG2 Assay for human Peroxisome Proliferator-activated Receptor-gamma (PPARg) (AID 2283007; active = hit-call score of the fitted dose curve at least 0.9, where 1 is the maximum). The method, boiled down:
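HepG2 cells transiently transfected with multiplexed GAL4-UAS reporter units and exogenous chimeric NR-Gal4 proteins; reporter mRNA quantified after 24 h compound exposure by RT-PCR, fluorescent labelling, HpaI digestion and capillary electrophoresis; gain-of-signal fitted versus DMSO baseline.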

In experiment [9] the target is Nuclear receptor subfamily 1 group I member 2 (Homo sapiens) (UniProt O75469). The experiment can be described thus: ATG_PXR_TRANS: Attagene TRANS-FACTORIAL HepG2 Assay for human Pregnane X Receptor (PXR) (AID 2283008; active = hit-call score of the fitted dose curve at least 0.9, where 1 is the maximum). The essentials: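 Multiplexed TRANS reporter panel in HepG2; this component tracks PXR-Gal4-driven reporter mRNA after 24 h dosing, measured by RT-PCR with capillary electrophoresis fluorescence, fitted against DMSO.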

Experiment [10] concerns the target human Peroxisome Proliferator-activated Receptor alpha (PPARa), PPARA (gene 5465) (UniProt Q07869). In words: ATG_PPARa_TRANS: Attagene TRANS-FACTORIAL HepG2 Assay for human Peroxisome Proliferator-activated Receptor alpha (PPARa) (AID 2283001; active = hit-call score of the fitted dose curve at least 0.9, where 1 is the maximum). The method, boiled down: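 Exposure: 24 h, transiently transfected HepG2 cells. Endpoint: GAL4-UAS reporter mRNA, RT-PCR with capillary electrophoresis fluorescence. Baseline: DMSO; increases fitted.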

For experiment [11], the target named is human RAR-related Orphan Receptor beta (RORb), RORB (gene 6096) (UniProt Q92753). The experiment can be described thus: ATG_RORb_TRANS: Attagene TRANS-FACTORIAL HepG2 Assay for human RAR-related Orphan Receptor beta (RORb) (AID 2283010; active = hit-call score of the fitted dose curve at least 0.9, where 1 is the maximum). The essentials: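 Multiplexed transcription-factor reporter assay: HepG2 cells transiently carrying NR-Gal4/GAL4-UAS constructs, 24 h treatment, mRNA quantified by RT-PCR plus capillary electrophoresis fluorescence; activity scored as induction over DMSO.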

The target of experiment [12] is human RAR-related Orphan Receptor gamma (RORg), RORC (gene 6097) (UniProt P51449). The experiment can be described thus: ATG_RORg_TRANS: Attagene TRANS-FACTORIAL HepG2 Assay for human RAR-related Orphan Receptor gamma (RORg) (AID 2283011; active = hit-call score of the fitted dose curve at least 0.9, where 1 is the maximum). The method, boiled down:
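Reporter transcripts from a transfected RORg-GAL4 chimera in HepG2 cells were quantified 24 h after dosing by RT-PCR, 6-FAM labelling, HpaI digestion and capillary electrophoresis; increases over DMSO baseline were fitted.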

In experiment [13] the target is Retinoic acid receptor alpha (Homo sapiens) (UniProt P10276). In words: ATG_RARa_TRANS: Attagene TRANS-FACTORIAL HepG2 Assay for human Retinoic Acid Receptor alpha (RARa) (AID 2283005; active = hit-call score of the fitted dose curve at least 0.9, where 1 is the maximum). The method, boiled down: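 HepG2 cells transiently transfected with multiple reporter units expressing chimeric RARα-GAL4 fusion, with GAL4-UAS-driven reporters. After 24 h compound exposure, reporter mRNA induction quantified by RT-PCR and capillary electrophoresis with fluorescent labeling; gain-of-signal fitted relative to DMSO control.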

In experiment [14] the target is human Retinoic Acid Receptor gamma (RARg), RARG (gene 5916) (UniProt P13631). In words: ATG_RARg_TRANS: Attagene TRANS-FACTORIAL HepG2 Assay for human Retinoic Acid Receptor gamma (RARg) (AID 2283009; active = hit-call score of the fitted dose curve at least 0.9, where 1 is the maximum). The essentials: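 Gain-of-signal relative to DMSO is reported from fluorescent capillary electrophoresis of RT-PCR reporter products. These came from HepG2 cells expressing transfected RARg-GAL4 chimeras with UAS reporters, harvested 24 h after dosing.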

In general, AC50 refers to the concentration at which the activity in the assay is half-maximal.

The structures appear in SMILES notation. Results filed as inconclusive are left out. The source made the active and inactive calls. Rule for the calls, unless noted: active = hit-call score of the fitted dose curve at least 0.9, where 1 is the maximum; inactive = score below 0.9.

Sequence of human Peroxisome Proliferator-activated Receptor alpha (PPARa), PPARA (gene 5465) (Q07869 whole entry, looked up, the tested form may be a part): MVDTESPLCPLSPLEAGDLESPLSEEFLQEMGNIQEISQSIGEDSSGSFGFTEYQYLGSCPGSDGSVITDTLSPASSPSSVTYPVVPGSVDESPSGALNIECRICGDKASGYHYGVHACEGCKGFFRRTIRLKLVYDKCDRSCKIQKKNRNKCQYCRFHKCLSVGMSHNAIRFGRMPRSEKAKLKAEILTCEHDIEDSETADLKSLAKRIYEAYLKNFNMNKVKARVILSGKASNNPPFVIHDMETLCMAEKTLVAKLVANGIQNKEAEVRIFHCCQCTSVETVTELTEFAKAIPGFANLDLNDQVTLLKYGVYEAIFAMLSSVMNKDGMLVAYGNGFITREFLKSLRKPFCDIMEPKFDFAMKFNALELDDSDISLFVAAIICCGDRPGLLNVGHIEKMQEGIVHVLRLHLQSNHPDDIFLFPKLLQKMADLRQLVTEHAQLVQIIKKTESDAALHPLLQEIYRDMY
Sequence of Peroxisome proliferator-activated receptor gamma (Homo sapiens) (P37231 whole entry, looked up, the tested form may be a part): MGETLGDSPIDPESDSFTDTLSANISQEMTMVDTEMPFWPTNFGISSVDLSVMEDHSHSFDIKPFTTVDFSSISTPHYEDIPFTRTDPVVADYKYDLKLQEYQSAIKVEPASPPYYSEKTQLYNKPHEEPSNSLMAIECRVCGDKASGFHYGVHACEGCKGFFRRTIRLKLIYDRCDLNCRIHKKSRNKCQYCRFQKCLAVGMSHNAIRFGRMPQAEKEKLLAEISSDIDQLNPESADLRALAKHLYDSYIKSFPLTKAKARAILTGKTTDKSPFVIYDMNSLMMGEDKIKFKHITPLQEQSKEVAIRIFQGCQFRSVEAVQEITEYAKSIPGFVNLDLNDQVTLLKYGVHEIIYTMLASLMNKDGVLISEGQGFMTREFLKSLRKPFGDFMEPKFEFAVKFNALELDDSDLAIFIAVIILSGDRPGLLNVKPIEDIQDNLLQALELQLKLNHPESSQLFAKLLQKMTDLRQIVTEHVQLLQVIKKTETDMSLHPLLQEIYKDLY
Sequence of human RAR-related Orphan Receptor beta (RORb), RORB (gene 6096) (Q92753 whole entry, looked up, the tested form may be a part): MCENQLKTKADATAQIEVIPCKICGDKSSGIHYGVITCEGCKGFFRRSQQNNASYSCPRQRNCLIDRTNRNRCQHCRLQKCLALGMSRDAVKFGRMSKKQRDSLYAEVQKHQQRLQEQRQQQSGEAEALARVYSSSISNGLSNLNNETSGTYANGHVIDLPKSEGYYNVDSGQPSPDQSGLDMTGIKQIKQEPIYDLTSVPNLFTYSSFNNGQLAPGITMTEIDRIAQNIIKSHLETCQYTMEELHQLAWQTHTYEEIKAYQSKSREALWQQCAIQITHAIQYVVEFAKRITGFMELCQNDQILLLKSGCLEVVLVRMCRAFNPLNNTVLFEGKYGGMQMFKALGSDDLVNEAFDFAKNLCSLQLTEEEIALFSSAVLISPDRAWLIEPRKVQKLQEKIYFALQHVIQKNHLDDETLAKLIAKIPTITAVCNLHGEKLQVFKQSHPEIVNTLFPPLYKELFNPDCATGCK
Sequence of Myc proto-oncogene protein (Homo sapiens) (P01106 whole entry, looked up): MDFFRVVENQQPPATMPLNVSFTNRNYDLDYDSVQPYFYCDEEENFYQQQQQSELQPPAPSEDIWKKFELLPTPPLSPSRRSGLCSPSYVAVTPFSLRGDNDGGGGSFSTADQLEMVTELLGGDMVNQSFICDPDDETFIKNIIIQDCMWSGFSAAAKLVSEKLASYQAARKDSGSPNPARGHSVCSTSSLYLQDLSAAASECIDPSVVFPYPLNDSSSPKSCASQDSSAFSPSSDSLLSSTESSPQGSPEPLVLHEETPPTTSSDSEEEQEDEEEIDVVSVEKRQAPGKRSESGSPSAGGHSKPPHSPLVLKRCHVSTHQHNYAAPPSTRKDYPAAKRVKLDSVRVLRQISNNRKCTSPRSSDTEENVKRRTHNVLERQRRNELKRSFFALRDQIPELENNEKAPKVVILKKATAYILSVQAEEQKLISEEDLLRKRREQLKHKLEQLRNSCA
Sequence of human RAR-related Orphan Receptor gamma (RORg), RORC (gene 6097) (P51449 whole entry, looked up, the tested form may be a part): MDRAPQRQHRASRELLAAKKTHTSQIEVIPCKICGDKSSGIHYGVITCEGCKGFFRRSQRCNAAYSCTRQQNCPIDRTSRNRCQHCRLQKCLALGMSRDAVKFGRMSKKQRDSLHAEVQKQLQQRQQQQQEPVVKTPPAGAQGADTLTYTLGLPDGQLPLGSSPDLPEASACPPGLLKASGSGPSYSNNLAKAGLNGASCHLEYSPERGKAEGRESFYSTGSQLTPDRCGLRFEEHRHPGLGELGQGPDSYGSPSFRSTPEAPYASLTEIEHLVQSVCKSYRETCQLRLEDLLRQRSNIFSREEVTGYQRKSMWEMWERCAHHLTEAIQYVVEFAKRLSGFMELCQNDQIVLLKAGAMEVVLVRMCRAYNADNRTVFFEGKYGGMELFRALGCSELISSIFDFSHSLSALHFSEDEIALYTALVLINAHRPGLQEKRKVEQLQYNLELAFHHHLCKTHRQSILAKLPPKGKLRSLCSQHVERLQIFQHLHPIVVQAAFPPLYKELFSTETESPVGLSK
Sequence of human Peroxisome Proliferator-activated Receptor delta (PPARd), PPARD (gene 5467) (Q03181 whole entry, looked up, the tested form may be a part): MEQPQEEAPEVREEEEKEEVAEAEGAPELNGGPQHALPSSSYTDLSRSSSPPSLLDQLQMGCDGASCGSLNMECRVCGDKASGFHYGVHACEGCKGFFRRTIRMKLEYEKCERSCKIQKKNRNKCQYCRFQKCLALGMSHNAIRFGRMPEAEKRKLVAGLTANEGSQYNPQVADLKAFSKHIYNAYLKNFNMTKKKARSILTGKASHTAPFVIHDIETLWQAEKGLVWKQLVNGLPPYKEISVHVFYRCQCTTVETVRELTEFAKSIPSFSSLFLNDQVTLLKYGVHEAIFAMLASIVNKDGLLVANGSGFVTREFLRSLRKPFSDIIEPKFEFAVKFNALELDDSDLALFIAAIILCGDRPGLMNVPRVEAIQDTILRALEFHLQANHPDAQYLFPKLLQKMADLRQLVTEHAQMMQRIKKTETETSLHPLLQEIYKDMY
Sequence of Cellular tumor antigen p53 (Homo sapiens) (P04637 whole entry, looked up, the tested form may be a part): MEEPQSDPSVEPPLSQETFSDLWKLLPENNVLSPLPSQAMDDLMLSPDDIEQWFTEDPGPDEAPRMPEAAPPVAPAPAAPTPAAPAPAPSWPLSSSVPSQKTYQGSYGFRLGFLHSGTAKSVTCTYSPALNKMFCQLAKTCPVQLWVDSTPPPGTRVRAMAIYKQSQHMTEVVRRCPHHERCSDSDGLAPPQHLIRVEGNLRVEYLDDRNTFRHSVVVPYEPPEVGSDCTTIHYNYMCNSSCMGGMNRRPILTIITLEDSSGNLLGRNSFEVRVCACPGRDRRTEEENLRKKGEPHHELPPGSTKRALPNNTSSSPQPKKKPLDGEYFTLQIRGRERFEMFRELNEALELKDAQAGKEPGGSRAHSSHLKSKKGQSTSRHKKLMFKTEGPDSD
Sequence of Nuclear receptor subfamily 1 group I member 2 (Homo sapiens) (O75469 whole entry, looked up, the tested form may be a part): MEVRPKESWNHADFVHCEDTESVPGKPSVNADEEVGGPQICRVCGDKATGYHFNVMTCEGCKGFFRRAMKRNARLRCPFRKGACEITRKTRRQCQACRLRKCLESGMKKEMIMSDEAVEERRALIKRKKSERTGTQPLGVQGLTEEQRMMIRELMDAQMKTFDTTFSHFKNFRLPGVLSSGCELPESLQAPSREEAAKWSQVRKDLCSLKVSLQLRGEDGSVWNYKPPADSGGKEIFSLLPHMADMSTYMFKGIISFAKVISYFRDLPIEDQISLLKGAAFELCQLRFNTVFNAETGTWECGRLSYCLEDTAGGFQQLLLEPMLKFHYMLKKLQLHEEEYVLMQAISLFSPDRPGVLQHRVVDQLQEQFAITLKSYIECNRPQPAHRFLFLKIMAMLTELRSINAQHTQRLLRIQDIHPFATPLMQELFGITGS
Sequence of Retinoic acid receptor alpha (Homo sapiens) (P10276 whole entry, looked up, the tested form may be a part): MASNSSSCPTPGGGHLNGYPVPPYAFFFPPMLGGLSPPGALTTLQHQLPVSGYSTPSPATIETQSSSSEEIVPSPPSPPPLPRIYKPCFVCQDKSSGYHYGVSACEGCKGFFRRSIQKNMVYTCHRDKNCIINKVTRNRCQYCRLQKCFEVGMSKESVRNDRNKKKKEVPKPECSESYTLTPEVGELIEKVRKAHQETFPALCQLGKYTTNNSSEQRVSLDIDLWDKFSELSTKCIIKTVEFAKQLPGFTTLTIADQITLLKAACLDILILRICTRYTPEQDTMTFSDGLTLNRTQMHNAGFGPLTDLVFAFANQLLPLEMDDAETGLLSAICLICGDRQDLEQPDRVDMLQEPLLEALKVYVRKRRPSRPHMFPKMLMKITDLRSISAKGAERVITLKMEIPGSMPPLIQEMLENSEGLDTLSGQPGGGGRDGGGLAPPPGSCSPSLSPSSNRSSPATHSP
Sequence of human Retinoic Acid Receptor gamma (RARg), RARG (gene 5916) (P13631 whole entry, looked up, the tested form may be a part): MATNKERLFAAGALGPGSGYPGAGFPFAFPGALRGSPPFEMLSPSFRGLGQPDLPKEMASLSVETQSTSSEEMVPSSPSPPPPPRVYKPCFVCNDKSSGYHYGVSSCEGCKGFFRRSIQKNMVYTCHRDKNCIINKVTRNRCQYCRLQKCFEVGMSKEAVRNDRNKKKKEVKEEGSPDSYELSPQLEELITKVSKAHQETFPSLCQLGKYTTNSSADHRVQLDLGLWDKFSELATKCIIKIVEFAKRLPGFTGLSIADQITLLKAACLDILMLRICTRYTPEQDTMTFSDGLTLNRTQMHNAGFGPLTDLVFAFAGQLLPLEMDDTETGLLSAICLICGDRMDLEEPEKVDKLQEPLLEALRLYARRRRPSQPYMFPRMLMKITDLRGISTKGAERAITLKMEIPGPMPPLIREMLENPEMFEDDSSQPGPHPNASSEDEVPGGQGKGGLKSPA

On to `CSc1nc(NC2CC2)nc(NC(C)(C)C)n1`, for which the outcome in experiment [1], in experiment [2], in experiment [3], in experiment [5], in [6] and in experiment [7] was inactive. Besides, the AC50 was 12.1 µM (active) in [4], 31.9 µM (active) in experiment [8] and 1.05 µM (active) in [9].

In the case of `Cc1ccc(S)cc1`, the result in experiment [1], in experiment [2], in experiment [3], in [4], in experiment [5] and in experiment [10] was inactive. In addition, the call in [7] and in experiment [9] was inactive. The AC50 in experiment [6] is 65.1 µM (active).

As to `CCC(C(=O)NC(N)=O)c1ccccc1` (configuration not stated), the compound was called inactive in experiment [1], in experiment [2], in [3], in [4], in experiment [5] and in experiment [6]. Also, the result in experiment [10], in [7] and in [9] was inactive.

As for `O=C(O)c1snc(Cl)c1Cl`, the call in experiment [1], in experiment [2], in experiment [6], in [10], in [7] and in experiment [9] was inactive. In addition, the AC50 in [3] was 100 µM (active); in experiment [4] it was 27.4 µM (active); in experiment [5], 155 µM (active).

`CCO[Si](CCCS)(OCC)OCC`: the compound was classed as inactive in [1], in [2], in [3], in experiment [4], in experiment [5] and in experiment [6]. For the same compound, the call in experiment [10], in [7], in experiment [9], in experiment [11] and in [12] was inactive.

In the case of `CC1CCC(C(C)(C)O)CC1` (configuration not stated), the compound was classed as inactive in experiment [1], in experiment [2], in [3], in [4], in [5] and in experiment [6]. The compound was called inactive in experiment [10], in [9], in [11] and in experiment [12].

`COCCCOc1ccnc(CS(=O)c2nc3ccccc3[nH]2)c1C` (configuration not stated): the compound was classed as inactive in experiment [1], in experiment [2], in experiment [3], in experiment [5], in experiment [6] and in experiment [10]. Besides, the outcome in experiment [13] and in experiment [14] was inactive. The AC50 in experiment [4] is 36.4 µM (active); in [8], 31.3 µM (active).

As for `CN(C)CCOCCN(C)C`, the compound was called inactive in experiment [1], in [2], in experiment [3], in experiment [4], in [5] and in experiment [6]. Also, the outcome in experiment [10], in experiment [7], in experiment [9] and in experiment [11] was inactive.

As to `O=Cc1ccc(Cl)c([N+](=O)[O-])c1`, the AC50 was 160 µM (active) in experiment [1], 100 µM (active) in [2], 179 µM (active) in experiment [4] and 54.5 µM (active) in [6]. Also, the outcome in [3], in experiment [5], in experiment [10], in experiment [7] and in [12] was inactive.

With `CC(=O)O[C@H](CC(=O)[O-])C[N+](C)(C)C`, the outcome in experiment [1], in [2], in [3], in experiment [4], in [5] and in experiment [6] was inactive. In experiment [7], the call was inactive.

Consider `NC(N)=NC(=O)c1nc(Cl)c(N)nc1N`, for which the outcome in experiment [1], in experiment [2], in [3], in [5], in [6] and in experiment [10] was inactive. In addition, the result in [8], in [9] and in experiment [11] was inactive. Also, in experiment [4], the AC50 was 62.6 µM (active).

`O=C(O)Cc1cccc2ccccc12`: the compound was classed as inactive in [1], in experiment [2], in [3], in experiment [4], in [5] and in experiment [6]. The call in experiment [10], in [11] and in experiment [12] was inactive.
